This is part of a sample that, as a whole, favours compounds with a hit. Of some 83,000 tested, about 20% had one in any assay.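 Cell lines were cultured in 96-well plates, exposed to a single compound concentration, and assessed for percent growth 48 hours later.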 A number with no mark means an inactive call. Active and inactive are the calls of the source.
System: SR leukemia
Assay: NCI-60 one-dose screen, 48 h (100 = growth as untreated, 0 = no growth, -100 = all killed)
Conditions: 10 µM unless noted
Method: Growth inhibition of the SR human tumor cell line is measured as a screen for anti-cancer activity. Cells are grown in 96 well plates and exposed to the test compound for 48 hours. Compounds are tested at a single concentration, which is 10^-5 M for most compounds. The reported endpoint is percent growth (GI% or GIPRCNT), where numbers from 0 - 100% represent growth inhibition, and numbers from -100% - 0 represent cell death. For example, a value of 40 represents 60% growth inhibition. A value of 0 means no net growth occurred over the course of the experiment. A value of -40 indicates 40% of cells at the beginning of the experiment died by the end of the experiment. A value of -100 means all cells are dead at the end of the experiment.
NCI-60 Human Tumor Cell Lines Screen was performed using the standard one-dose NCI protocol, which is described in more detail at https://dtp.cancer.gov/discovery_development/nci-60/default.htm.
Compounds with GIPRCNT values below 10 were considered active. Activity score was based on GIPRCNT using the following formula: […]
Score is 0 for GIPRCNT values of 100 or above, 50 for GIPRCNT values of 0, and 100 for GIPRCNT values of -100.

| SMILES | growth |
| --- | --- |
| COc1nccc2cc3c(=O)n4c(cc5ccccc54)c(=O)n3c12 | 87.1% |
| C1CCN(c2nc(N3CCCCC3)nc(N3CCOCC3)n2)CC1 | 89.4% |
| O=C(/C=C/c1ccc(C(F)(F)F)cc1)c1ccc(Nc2nc(NCCO)nc(Nc3ccc(Cl)cc3)n2)cc1 | 21.2% |
| COc1ccc(C(=O)C2CC2c2ccc(Cl)cc2)cc1 (stereo not given) | 77.8% |
| COC(=O)C1(C)CCC[C@]2(C)[C@H]3C[C@H]4C(C(C)C)=C[C@]3(CC[C@@H]12)[C@H]1[C@@H]4[C@@H](OCC#CCN2CCOCC2)CC[C@@H]1OCC#CCN1CCOCC1 (stereo not given in full) | 88.3% |
| CC1CCCCN1CCCNC(=O)c1ccc2c(c1)sc1nc(-c3ccc(F)cc3)cn12 (stereo not given) | 78.1% |
| COc1cc(/C=C2\CN(S(=O)(=O)c3ccccc3)C/C(=C\c3cc(CN4CCCC4)c(O)c(OC)c3)C2=O)cc(CN2CCCC2)c1O | 17.5% |
| CCOc1cc(Cl)c(C(C)NC(=O)c2cccc(OC)c2)cc1OCC (stereo not given) | -19.1% (active) |
| CC(=O)Nc1nc2c(s1)CCc1c-2cn(S(=O)(=O)c2ccccc2)c1-c1ccccc1 | 28.1% |
| O=c1oc2ccc(Br)cc2c(=O)n1-c1ccc(Br)cc1F | 3.7% (active) |
| NNC(=O)CNC(=O)Nc1n[nH]c(=S)s1 | 83.3% |
| O=C(Cc1ccccc1)NC(c1ccc(Cl)cc1)c1c(O)ccc2ccccc12 (stereo not given) | 4.83% (active) |
| O=C(c1nc2ccccc2[nH]1)C1[C@@H](c2cccc(O)c2)C2CC3CCCCC3N2[C@@]12C(=O)Nc1cc(Cl)ccc12 (stereo not given in full) | 3.72% (active) |
| O=C(Nc1nc2c(s1)CCc1c-2c(Br)n(Cc2ccccc2)c1Br)c1ccccc1 | 70.3% |
| CCOC(=O)c1cc2c(n1Cc1ccccc1)-c1oncc1CCC2 | 14.1% |
| CCCSC1=NC2C(N(CC)C(=O)N2CC)N1/N=C/C=C/c1ccccc1[N+](=O)[O-] (stereo not given) | 9.32% (active) |
| Clc1ccc(Nc2nnc(-c3ccc4c(c3)OCO4)o2)cc1 | 83.4% |
| CN(O)c1nc(N(C)O)nc(N2CCOCC2)n1 | 55.6% |
| COc1ccc(C(=O)Nc2ccc3nc(N4CCCCC4)cc(C)c3c2)cc1OC | 33.1% |
| COc1cccc(C2=NN3C(C2)c2ccccc2OC3c2ccc(/C=C3\SC(=O)NC3=O)cc2)c1 (stereo not given) | 120% |

| SMILES | growth |
| --- | --- |
| Nc1ccc(-c2ccc(-c3ccccc3N)c3[nH]c4ccccc4c23)cc1 | 19.6% |
| O=S1(=O)N(Cc2ccccc2)[C@@H](Cc2ccccc2)C2O[C@H]2[C@H](Cc2ccccc2)N1Cc1ccccc1 (stereo not given in full) | 29.6% |
| COc1ccc(/C(C#N)=C/c2nc3c(N4CCOCC4)nc(Cl)nc3n2C)cc1OC | 17.7% |
| CC(=Nc1ccccc1)C1=C(O)C(Cc2ccc(F)cc2)NC1=O (stereo not given) | 6.59% (active) |
| COC(=O)c1c2c(c(C)[n+]([O-])c1C)C(=O)C=C(NCc1ccc(F)c(F)c1)C2=O | 10.5% |
| Oc1c(CN2CCN(c3ccccc3F)CC2)cc(Br)c2cccnc12 | -6.68% (active) |
| O=C1Nc2ccccc2/C1=C/c1ccc[nH]1 | 71.7% |
| OCCNc1nc(Nc2ccc(C3=NN(c4cc(Cl)cc(Cl)c4)C(c4ccc(C(F)(F)F)cc4)C3)cc2)nc(N2CCOCC2)n1 (stereo not given) | 70.5% |
| CC(=O)c1ccc(NC(=O)Nc2ccc(S(=O)(=O)Nc3ccc(Cl)nn3)cc2)cc1 | 117% |
| CC(C)[C@H](NC(=O)Cn1cc(C(=O)O)nn1)C(=O)O | 101% |
| CC(C)Cn1c2c(c(=S)[nH]c1=O)CCC2 | 106% |
| NC(CCl)=NCCC[C@H](N)C(=O)O | 93.5% |
| Clc1ncccc1Nc1ccc2nnc(-c3ccncc3)n2n1 | 71.3% |
| CCCN1C(=O)N(CCC)C2C1NN=c1s/c(=C3\C(=O)N(C(C)C)c4ccccc43)c(=O)n12 (stereo not given) | 7.97% (active) |
| COc1ccc2sc(N(Cc3cccnc3)C(=O)c3ccc(C#N)cc3)nc2c1 | 66.4% |
| CCOC(=O)C1=C(C)N=c2s/c(=C\c3ccccc3O)c(=O)n2C1c1ccc(OC)c2ccccc12 (stereo not given) | -18.4% (active) |
| COC(=O)/C(=C\c1c(-c2ccccc2)[nH]c2ccccc12)S(C)(=O)=O | 45.1% |
| COC(=O)/C(CCC=C(C)C)=C1\[C@@H](OC(C)=O)C[C@@]2(C)[C@H]1C[C@@H](O)[C@H]1[C@@]3(C)CC[C@H](NC(=O)c4cnccn4)[C@@H](C)[C@@H]3CC[C@@]12C | 93.5% |
| COc1cc(C(=O)NN=C2c3ccccc3-c3ccccc32)cc(OC)c1OC | 13.9% |
| Cc1cc(Nc2ccc(OCc3ccccc3)cc2)nc2cc(O)ccc12 | -17.5% (active) |
